Screening data as filed in PubChem.
This is a sample that favours compounds with a hit; in the whole collection about 3.1% have one here.
PPC-1+TRAIL kill: PPC-1 cancer cell killing with TRAIL present; PPC-1 cells + TRAIL, ATPLite viability luminescence; actives 0.41% (n = 220,000); AID 1443; cell killing (% activity), % at 4 µM or 5 µM;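 active means cell killing above 50% in the first pass at 4 µM, then a duplicate retest at 5 µM averaging 50% or more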;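 further: plate controls were cells with TRAIL plus DMSO for no effect and medium-only wells lacking cells for full effect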
C8 TRAIL sens: sensitizes caspase-8 expressing cells to TRAIL; NB7+C8 cells + TRAIL, ATPlite viability luminescence; inhibition (viability loss, TRAIL sensitization), % at 10 µM; actives 1% (n = 360,000); AID 624354;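 active means compounds causing at least 50% loss of cell viability in the single-dose screen, relative to plate controls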
HIF-2a inh: blocks HIF-2a reporter activity. actives 0.72% (n = 360,000). inhibition, % at 18.8 µM. AID 624352. 786-0 RCC cells HIF-2a reporter, luciferase luminescence, overnight;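 active means inhibition of the luminescence signal of 40% or more relative to plate controls, in a single-dose primary screen at 18.75 µM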
KKLEB tox: counter-screen for CF NF-kB inhibitors: cytotoxicity; KKLEB CF airway cells viability, ATPlite luminescence, overnight; active compounds read low; cells stimulated with P. aeruginosa culture filtrate; activity change (cytotoxicity), % at 5 µM; actives 0.36% (n = 360,000); AID 602141;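 active means corrected activity change at or below -50% at 5 µM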
Peg3 prom inh: inhibitors of Peg3 promoter. HeLa PEG-Prom luciferase reporter, luminescence, overnight. inhibition, % at 20 µM. actives 1.7% (n = 360,000);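 active means inhibition of at least 50% at 20 µM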
CF NFkB block: inhibitors of cystic fibrosis induced NF-kB; KKLEB NF-kB-GFP reporter, PAF-induced, GFP fluorescence overnight; inhibition, % at 5 µM; actives 0.86% (n = 360,000);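 active means at least 50% inhibition at 5 µM, scaled per plate between neutral and stimulator controls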;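 further: PAF is a Pseudomonas aeruginosa culture filtrate used as stimulus; plate controls were PAF-stimulated DMSO wells for no effect and unstimulated DMSO wells for full effect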
* = called active by the depositor; · = no result given.

SMILES | PPC-1+TRAIL kill | C8 TRAIL sens | HIF-2a inh | KKLEB tox | Peg3 prom inh | CF NFkB block
O=C(Cn1ncc(N2CCCC2)c(Cl)c1=O)c1ccc(Cl)cc1 | 9 | -3 | -163 | 9 | -236 | 6
Cc1ccccc1Nc1nc(-c2sc(NC(=O)c3ccco3)nc2C)cs1 | 5 | -10 | -5 | 2 | -6 | 5
CCOC(=O)c1c(-n2cccc2)sc2c1CCCC2=O | 21 | 3 | 23 | 5 | 51* | 0
COCC1CCCN(C(=O)c2cc(COc3ccc4ncccc4c3)on2)C1 (stereo not drawn) | · | 25 | 2 | -8 | -17 | 2
Cc1ccccc1NC(=O)CN1CCN(C(=O)c2ccco2)CC1 | · | -11 | -3 | -2 | 53* | -14
CCOC(=O)c1c(N)sc2c(OCC)c(Br)ccc12 | 19 | 10 | -99 | 13 | -43 | -13
Cc1ccc2nc(-c3ccccn3)[nH]c2c1 | · | 70* | 16 | 1 | -8 | 3
Cc1cc(C)nc(NC(=NCCc2c[nH]c3ccccc23)NC(=O)Nc2ccccc2)n1 | -16 | 10 | -4 | -9 | 52* | 42
COC(=O)CC1(CC(N)=O)SCCS1 | · | 7 | -5 | 16 | -9 | -7
O=C(Cc1ccccc1)Nc1nc(=O)c2ccccc2s1 | 15 | 1 | -36 | 1 | -5 | -5
CC1(C(=O)NS(=O)(=O)C2CC2)CCN(C(=O)COCc2ccccc2)C1 (stereo not drawn) | · | -4 | 21 | -3 | 5 | -3
CC(OC(=O)CCNS(=O)(=O)c1ccc(Cl)cc1)C(=O)N(C)Cc1ccccc1 (stereo not drawn) | · | -2 | 10 | -7 | 26 | 32
O=C(Nc1ccccc1)c1cc(C2CCCN(C(=O)C3CC3)C2)on1 (stereo not drawn) | · | 51* | 25 | 0 | 23 | -1
N#CC(=Cc1ccc(-c2ccccc2)cc1)C(=O)c1ccccc1 | · | -10 | -19 | -3 | -2 | -18
OCC1OC(n2cnc3c(=S)nc[nH]c32)CC1O (stereo not drawn) | · | 76* | -55 | 3 | 29 | -4
COc1ccc(C(=O)NCCCn2cccn2)cc1OC1CCN(C(C)=O)CC1 | · | -4 | 14 | 27 | 9 | -10
Cc1ccccc1OCCC(=O)Nc1ccc(S(=O)(=O)N2CCCC2)cc1 | · | 4 | 6 | 9 | 24 | -10
O=C(CSc1nnc(-c2ccco2)o1)N1CCCCC1 | · | 1 | -126 | 3 | -136 | -4
COc1cc(/C=C/C2=NNC(=O)CC2)cc(OC)c1OC | · | 4 | 14 | 5 | 61* | -12
Cc1cc(C)n(-c2ccc3cccc(NS(C)(=O)=O)c3n2)n1 | -2 | -1 | 14 | 3 | 59* | 10
CC(=O)Nc1ccc2nc(-c3ccccc3)cn2c1 | 47 | 54* | -107 | -10 | -169 | -18
COc1ccc(CC(N)c2csc(NC(=O)Nc3cccc(C(F)(F)F)c3)n2)cc1 (stereo not drawn) | · | 70* | 3 | -11 | 97* | 4
CCCn1c(N)c(C(=O)CN(C)CC(=O)Nc2ccccc2C(F)(F)F)c(=O)[nH]c1=O | · | 16 | 24 | -5 | 24 | 4
OC(c1ccccc1)(c1nc(-c2ccccc2)cs1)C(F)(F)F (stereo not drawn) | · | 2 | 14 | 10 | 7 | -5
CCCCN(C(=O)c1ccc(C)cc1)c1c(N)n(CCC)c(=O)[nH]c1=O | · | -4 | 12 | 0 | 10 | 1
SMILES | PPC-1+TRAIL kill | C8 TRAIL sens | HIF-2a inh | KKLEB tox | Peg3 prom inh | CF NFkB block
COCCN(CCOc1cc(C)cc(C)c1)Cc1ccc(Cl)cc1 | · | -10 | 20 | -7 | -5 | 2
O=C(/C=C/[C@H]1O[C@@H](n2ccc(=O)[nH]c2=O)[C@H](O)[C@@H]1O)NCC1CCCO1 (stereo partly drawn) | · | -24 | -4 | 2 | 2 | -24
Cc1ccccc1C(=O)N1CCC(C(=O)Nc2ccc(S(=O)(=O)N3C(C)CCCC3C)cc2)CC1 (stereo not drawn) | · | -2 | 6 | -11 | 78* | 2
CCCCCCCC/C=C\CCCCCCCC(=O)O | 6 | 3 | -2 | 7 | 2 | 14
CC(=O)Nc1ccc2c(c1)Cc1cc(N3C(=O)C=CC3=O)ccc1-2 | · | -8 | 42* | 5 | 98* | 30
CCOC1=C2[C@H](c3ccccc3Cl)N(S(=O)(=O)c3ccc(C)cc3)C[C@H]2C(C#N)(C#N)C(C#N)(C#N)C1 | · | -21 | 61* | -14 | 50 | 32
O=C1CCC(C(=O)N2CCN(c3ccccc3)CC2)CN1Cc1ccc(Cl)cc1 (stereo not drawn) | · | 0 | -1 | -9 | -6 | 11
CS(=O)(=O)c1ccc(Sc2nc3ccccc3s2)c([N+](=O)[O-])c1 | -22 | 21 | 4 | -45 | 41 | 54*
Cc1cccc(NC(=O)/C=C/c2ccc(Cl)cc2)n1 | -29 | 69* | -235 | -15 | -273 | 7
COC(=O)N1C(=O)[C@](c2ccccc2)(C(C)C)N1C(=O)OC | · | -9 | 32 | -2 | 24 | 36
C=CCN(CC=C)c1cnn(-c2nc3ccccc3[nH]2)c(=O)c1Cl | 16 | 66* | -206 | -9 | -180 | 9
Cc1[nH][nH]c(=O)c1C(c1c(C)[nH][nH]c1=O)c1cn(Cc2ccc(F)cc2)c2ccccc12 | 18 | 1 | 11 | -14 | 64* | 15
Cc1ccc(S(=O)(=O)N2CCOCC2)cc1C(=O)OCC(=O)c1c(N)n(C)c(=O)n(C)c1=O | · | -2 | 10 | 2 | 24 | 23
CC(=O)O[C@]1(C(C)=O)CC[C@H]2[C@@H]3C=C(C)C4=CC(=O)CC[C@@H]4[C@H]3CC[C@@]21C | · | 4 | 11 | -10 | 14 | 6
CC(=O)OCC(=O)C1(O)CCC2C3CCC4=CC(=O)C=CC4(C)C3C(=O)CC21C (stereo not drawn) | · | -8 | 4 | 4 | 1 | 14
O=C1C(N2CCOCC2)=C(n2nnc3ccccc32)C(=O)c2ccccc21 | 35 | 94* | 27 | -22 | 98* | 86*
NC(=O)c1c(NC(=O)c2ccc([N+](=O)[O-])o2)sc2c1CCCC2 | · | -28 | 7 | -64* | 99* | 107*
COCCNC(=O)C1CCCN(C(=O)c2csc3ccccc23)CC1 (stereo not drawn) | · | -4 | 8 | 9 | 13 | -5
C[C@H](CO)N1C[C@H](C)[C@H](CN(C)S(=O)(=O)c2cn(C)cn2)Oc2ccc(NC(=O)Nc3ccc(C(F)(F)F)cc3)cc2CC1=O | · | 0 | 6 | -20 | -15 | 32
O=C(NCc1cccs1)c1ccc(CS(=O)Cc2ccc(Cl)cc2)o1 (stereo not drawn) | · | -7 | 13 | -6 | -2 | -5
